Screens from PubChem BioAssay.
SARS PLpro yeast = inhibitors of SARS-CoV papain-like protease in yeast. S. cerevisiae expressing SARS-CoV PLpro, growth rescue. Potency, µM (series often up to 32.9 µM), inactives show at the highest dose activity, positive = growth rescue, usual class: activators. 330,000 compounds, 0.19% hits; calls by dose curve; further: potency means the concentration at half of the fitted maximal effect; 0% is about no effect; nearly all actives have a fitted effect of over 55% in size
HCMV inh = inhibitors of human cytomegalovirus; HFF cells, HCMV-luciferase reporter, 72 h; hits give low values; activity change, negative = inhibition, % at 57.5 µM; 410,000 compounds, 4.5% hits; in the data active means activity change below about -60%; inconclusive means no clear call, values can overlap the other calls; inactive means above about -39%; further: on the % scale 0 is the no-effect control and ±100 the full control effect
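Cell-based, HFFs, 1000 cells/well, 16 h 37C; cpds in DMSO + HCMV-luc, MOI 1 PFU/cell; 72 h 37C; OneGlo luminescence after 5 min RT; norm. to buffer vs Salinomycin 10uM.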
HCV inhibitor = inhibitors of hepatitis C virus infection; Huh7.5.1 HCVcc-Cre infection, luciferase reporter, 44 h; 340,000 compounds, 3.4% hits; AID 651820; Potency, µM (series often up to 41.8 µM), for the others: at the highest dose activity change, negative = inhibition, usual class: inhibitors; further: potency means the concentration at half of the fitted maximal effect; on the % scale 0 is the no-effect control and ±100 the full control effect
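Cells seeded at 1,000/well and cultured 4 h, then compounds added followed by HCVcc-Cre virus (~0.5 moi). After 44 h further culture, luciferase substrate was added, plates held 15 min at room temperature, and luminescence read for 15 sec.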
Sm TGR inh = S. mansoni TGR enzyme inhibition; AID 485364; Potency, µM (series often up to 114 µM), inactives show at the highest dose activity change, negative = inhibition, usual class: inhibitors; 360,000 compounds, 3% hits; purified TGR, DTNB reduction, TNB absorbance 405 nm; further: potency means the concentration at half of the fitted maximal effect; on the % scale 0 is the no-effect control and ±100 the full control effect; nearly all actives have a fitted effect of over 60% in size
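TGR 20 nM + NADPH 100 uM (dispensed conc.), cpd preinc 15 min RT; start with NADPH (500 uM addition) then DTNB (15 mM addition). Kinetic TNB absorbance, 405 nm filter. Four-parameter Hill fit across titration.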
Pf growth 48h = P. falciparum growth inhibition at 48 hours (one generation) | P. falciparum luciferase growth in erythrocytes, 48 h | Potency, µM (doses to about 28.7 µM), without a hit: top-dose activity change, negative = inhibition, most hits filed as inhibitors | 310,000 compounds, 5.9% hits; further: potency means the concentration at half of the fitted maximal effect; on the % scale 0 is the no-effect control and ±100 the full control effect
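Cell-based growth assay: transgenic P. falciparum expressing firefly luciferase, cultured in red cells within RPMI 1640 containing 0.5% w/v Albumax, 24 mM bicarbonate and gentamycin. A drop in luciferase activity indicates inhibition.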
Pf growth 96h = inhibits malaria parasite growth, 96 h; P. falciparum luciferase reporter growth, 96 h; Potency, µM (titrated, usually from 28.7 µM), without a hit: at the highest dose activity change, negative = inhibition, most hits filed as inhibitors; 320,000 compounds, 6.9% hits; AID 504834; further: potency means the concentration at half of the fitted maximal effect; on the % scale 0 is the no-effect control and ±100 the full control effect
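Delayed-death screen, second-generation endpoint: infected erythrocytes, 2% hematocrit, 0.05% parasitemia final; 96 hours at 37 C, 5% CO2; luciferase detection reagent; luminescence decrease equals reduced growth.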
* = called active by the depositor; ? = inconclusive; . = no result given. Shown are actives, neighbours in structure and some others; about 15% of the full set was active somewhere. Unless noted, the call rests on the fitted dose curve; in most records, active means well fitted curve in the direction sought with a large enough effect; inconclusive means small, poorly fitted or top-dose-only effect, or another doubt; inactive means no such curve, though single readings can be large; an effect the other way counts as inactive or inconclusive.

SMILES	SARS PLpro yeast	HCMV inh	HCV inhibitor	Sm TGR inh	Pf growth 48h	Pf growth 96h
CCc1ccccc1NC(=O)c1ccccc1Sc1ccc([N+](=O)[O-])cc1Cl	-12.8%	14.1	?	-12.2%	11.7µM*	-16.7%
CCN(CC)CCCN(C(=O)c1cccs1)c1nc(-c2ccc(OC)cc2)cs1	-1.9%	.	11.2µM*	?	13.1µM*	-28.3%
C/C(=N/NC(=O)c1ccc(Cl)s1)c1ccc(NC(=O)COc2ccc(Cl)cc2)cc1	-5.7%	-77.0*	13.4%	-3.5%	-17.1%	?
O=C(Cc1ccc(F)cc1)NC(Cc1c[nH]c2ccccc12)C(=O)O (centres undefined)	-0.2%	-62.3*	9.3%	1.2%	0.4%	4.2%
C=C(C)CNC(=S)N/N=C/C1=CCC2CC1C2(C)C (centres undefined)	3.9%	27.1	?	0.3%	?	?
COc1cc(C(=O)Nc2ccc3nc(N4CCN(C)CC4)cc(C)c3c2)cc(OC)c1OC	0.0%	-3.3	?	-13.2%	0.329µM*	-0.6%
COc1ccc(NC(=S)N(CCCN2CCOCC2)Cc2cn(C)c3ccccc23)cc1	-11.5%	-97.9*	?	3.0%	?	?
CN1CCC(=C2c3ccccc3Sc3ccccc32)CC1	.	3.0	10µM*	.	4.26µM*	?
Cc1ccc(CNC(=O)CSc2c3c(nc4ccc(Cl)cc24)CCCC3)cc1	.	-16.8	.	-0.1%	.	.
CC(C)(C)c1cc(CCC(=O)N2CCC2)cc(C(C)(C)C)c1O	-8.1%	.	-22.8%	-23.9%	25.6%	24.3%
Cc1ccc(S(=O)(=O)N2CCc3ccccc3C2)cc1	2.2%	-26.0	-11.8%	?	?	?
FC(F)(F)c1ccccc1/C=N/n1c(COc2ccccc2)n[nH]c1=S	-5.7%	-1.7	0.5%	-11.3%	-0.7%	17.1%
Cc1oc(-c2ccc(Cl)cc2)nc1CS(=O)CC(=O)NC1CCCC1 (centres undefined)	.	-12.8	-14.4%	8.91µM*	23.8%	?
CC1Cc2cc(S(=O)(=O)CCC(=O)Nc3cccc(F)c3)ccc2N1C(=O)C1CC1 (centres undefined)	.	?	.	1.7%	.	.
CCCCC1=CC2=CC(=O)C(C)(OC(=O)CC)C(=O)C2=CN1CCc1c[nH]c2ccccc12 (centres undefined)	-2.8%	4.4	?	44.7µM*	8.28µM*	10.4µM*
COC(=O)c1cc(Cl)ccc1NC(=O)Cn1c(C)cc(C)c(C#N)c1=O	.	-7.8	.	-0.7%	.	.
Nc1ccc(-c2nc3ccc(-c4nc5ccccc5o4)cc3[nH]2)cc1	-9.6%	15.1	?	0.9%	9.28µM*	24.2%
CCOc1ccc(CCNC(=O)c2cc3sccc3n2CC)cc1OCC	.	-27.1	7.94µM*	0.0%	?	0.0%
Cc1nc2c(sc(=S)n2Cc2ccco2)c(=O)n1CC(=O)Nc1ccc(F)cc1	-2.9%	-10.8	?	-21.8%	?	8.9%
Nc1ccc(O)cc1C(=O)OCC(=O)c1ccc(C2CCCCC2)cc1	4.3%	-95.3*	?	-3.7%	30.0%	33.7%
CCOC(=O)C1=C(C)NC(C)=C(C(=O)OC)C1c1cccc([N+](=O)[O-])c1 (centres undefined)	5.9%	?	?	12.0%	5.86µM*	?
Cc1ccc(C2(C)NC(=O)N(CC(=O)NCc3cccc(Cl)c3)C2=O)cc1 (centres undefined)	1.0%	-36.0	1.7%	5.2%	?	-2.9%
O=C(CSc1cn(CCNC(=O)c2ccccc2)c2ccccc12)NCc1ccco1	-0.7%	36.0	-22.4%	-24.5%	.	?
Cc1nc2c(sc(=S)n2Cc2ccco2)c(=O)n1CC(=O)Nc1cc(F)ccc1F	13.0%	8.6	12.6µM*	-14.0%	-25.3%	?
